In article PMC7819943, “Rice protein-binding microarrays: a tool to detect cis-acting elements near promoter regions in rice” one finds binding signal data, which are given here for 42 sequences.

Whole data set: some 39,000 sequences, median “fluorescence intensity (a.u.)” near 4,300, cut for the highest 2% near 39,000. The sample as a whole holds a higher share of the highest values than the screen did.

The experiment concerns the target T1, OsSMF1 (Oryza sativa, UniProt Q6ZLB0 1-436).
T1 sequence: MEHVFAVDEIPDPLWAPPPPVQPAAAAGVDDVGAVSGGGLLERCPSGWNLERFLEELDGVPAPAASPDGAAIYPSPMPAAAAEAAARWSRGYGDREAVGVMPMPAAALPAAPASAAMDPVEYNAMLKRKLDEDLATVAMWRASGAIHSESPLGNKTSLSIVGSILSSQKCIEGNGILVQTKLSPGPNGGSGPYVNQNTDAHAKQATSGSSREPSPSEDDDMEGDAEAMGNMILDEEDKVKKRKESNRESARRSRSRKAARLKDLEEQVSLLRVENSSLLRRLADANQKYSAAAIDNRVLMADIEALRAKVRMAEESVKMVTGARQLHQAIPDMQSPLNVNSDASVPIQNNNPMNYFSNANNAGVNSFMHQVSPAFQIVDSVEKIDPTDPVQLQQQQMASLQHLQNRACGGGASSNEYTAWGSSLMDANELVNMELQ
In words: protein-binding microarray (RPBM); PBS, 2% BSA, 51.3 ng/ul salmon testes DNA, 50 uM zinc acetate, 200 nM TF, 25 C, 1 h; high values mean tight binding. The settings on record: protein: recombinant; tags: N-terminal polyhistidine and DsRed monomer fusion (pET32a); chain copies: 2; label: CyDye5-dUTP incorporated in the synthesized complementary strand; 3' TTTTT single-stranded linker to array surface; dsDNA, one strand shown. The procedure, abridged: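 For the binding signal, per-feature fluorescence intensity was read in arbitrary units on an Axon 4000B scanner. Before scanning, a 2% BSA-blocked custom Agilent array made double-stranded with Cy5-dUTP was washed after 1 h at 25 °C with 200 nM protein and 50 µM zinc acetate. The proteins were Ni–NTA-purified transcription factors with N-terminal polyhistidine and DsRed fusions, expressed in E. coli BL21-CodonPlus.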
“TTCGTCATAGTGTGGAACGACACATCATGAAGATTAGAGACGGAGTCACCTAGTGCAG”: the binding signal is 3630 fluorescence intensity (a.u.).
For the sequence “AATCGATTCGAAATCCACACCGCTACTACGGCTAATTACGCGGAGTCACCTAGTGCAG”, the binding signal was 3870 fluorescence intensity (a.u.).
The figure for “ATACTATGTTAATTTGTCTGTGTCCTAATGACGCACCATACGGAGTCACCTAGTGCAG” is 4820 fluorescence intensity (a.u.); for “CGGCACCACCAGTTGTCCGGCATGCGATGTGGTACCGAGACGGAGTCACCTAGTGCAG” it is 49300 fluorescence intensity (a.u.).
For “GACCAAGATGACAAAGATTACTATTATACTGATGATAACCCGGAGTCACCTAGTGCAG”, the binding signal was 34100 fluorescence intensity (a.u.).
Under “TGGGTGAGAGTTTGAACCCGAACATATGACACATCTATGTCGGAGTCACCTAGTGCAG” stands 3270 fluorescence intensity (a.u.); under “CGGGTAGGCGAACACGTCGCTGACGCCGCACCGCTCCAGCCGGAGTCACCTAGTGCAG”, 6760 fluorescence intensity (a.u.).
The figure for “CTCTCTTCCTCTCTCTCTCCTCCGCGTAGGATTTAGCCTGCGGAGTCACCTAGTGCAG” is 3880 fluorescence intensity (a.u.); for “GCAGTATATGTGTGTGTGCTTTCTTTTGGGATAGAGTCTGCGGAGTCACCTAGTGCAG” it is 3460 fluorescence intensity (a.u.); for “AAAGCCTCGCCGCCATCTCTCTCCACCACCCAAAATTTCTCGGAGTCACCTAGTGCAG” it is 35600 fluorescence intensity (a.u.).
Under “TATGAACACATATGTAGCATACGCTTAAATAGACGAAGACCGGAGTCACCTAGTGCAG” stands 40500 fluorescence intensity (a.u.); under “GTTCCACATTTCAGCATTAATGAATTGGCATACGTGATGACGGAGTCACCTAGTGCAG”, 3360 fluorescence intensity (a.u.).
“TACTTATCCAGATTCAAAAGATAAAATTTATTATATTATACGGAGTCACCTAGTGCAG”: the binding signal is 12600 fluorescence intensity (a.u.).
Under “TATATTTCATTAATATAAATAAAATTAAAATGTTACTTAACGGAGTCACCTAGTGCAG” stands 25600 fluorescence intensity (a.u.); under “TTTCAAAATATTCAGTTTGAGAATATGTAAATCTTATGGGCGGAGTCACCTAGTGCAG”, 20100 fluorescence intensity (a.u.).
As for “CCGGTCGTCCGTCAGCATCCTCTCTTCCGTTGGTCATCCTCGGAGTCACCTAGTGCAG”, the binding signal was 4550 fluorescence intensity (a.u.).
Under “CACATCGAACGGTCCAAGAACAACCACATCACCAATGTGCCGGAGTCACCTAGTGCAG” stands 3710 fluorescence intensity (a.u.); under “CTGCTCCACGCATTCACCAACGCTCCCTGCGATGTTTTAGCGGAGTCACCTAGTGCAG”, 4260 fluorescence intensity (a.u.).
Under “GTCTCCGATGCCCCGATGCCGCCGCGTCGCTGGCCTGATTCGGAGTCACCTAGTGCAG” stands 3390 fluorescence intensity (a.u.); under “AAGAAACAACACACGTTAGCATTTCACTGCTATTAAGTTCCGGAGTCACCTAGTGCAG”, 5010 fluorescence intensity (a.u.); under “GAGATCGAACATCGATGCAGCCCCGCGTCAGGTGCCAAGTCGGAGTCACCTAGTGCAG”, 3510 fluorescence intensity (a.u.).
Under “AGGAGGGTGGAGCTGTGCCAAACAGACCCTAAGTGTTTTCCGGAGTCACCTAGTGCAG” stands 62100 fluorescence intensity (a.u.).
In the case of “GATTGAATCATATCGTATCCTTTGAAATTCCTATGGAATGCGGAGTCACCTAGTGCAG”, the binding signal was 4120 fluorescence intensity (a.u.).
Take “CTCTCCTCTTTGCATGCATTCCTCCTGCCAAGAGTGCTGACGGAGTCACCTAGTGCAG”: the binding signal was 3400 fluorescence intensity (a.u.).
Under “TCTTTCGTCGCAATGCCACGCCATCATCGATCCCTTTCCTCGGAGTCACCTAGTGCAG” stands 14800 fluorescence intensity (a.u.); under “CGCTCTGCCGTCCGGCTCTCCGCGCGATGCTACGTGGCCGCGGAGTCACCTAGTGCAG”, 5480 fluorescence intensity (a.u.); under “ACGACGACGACGTCGACGTGTGAACCAGTCAACTGCCACGCGGAGTCACCTAGTGCAG”, 8590 fluorescence intensity (a.u.).
The figure for “TTTCTCCACGTCAGCGAAACCACCTATATATATACTGCCACGGAGTCACCTAGTGCAG” is 14300 fluorescence intensity (a.u.); for “CGGTGACGACCACCCCACCTCACGATCCAACGGCCAATACCGGAGTCACCTAGTGCAG” it is 4080 fluorescence intensity (a.u.).
On to “GGAGAGGGAGCGGGAGAGGGAGGATTGGAGGATGTGGGGACGGAGTCACCTAGTGCAG”, for which the binding signal was 15400 fluorescence intensity (a.u.).
The figure for “GCAGATCTTGACTATCTCCACGGGATATATACACGGCGGCCGGAGTCACCTAGTGCAG” is 22300 fluorescence intensity (a.u.); for “GCCAAGCCAAACCAATCCAAGCCAAGCCAAATGAATGATTCGGAGTCACCTAGTGCAG” it is 3150 fluorescence intensity (a.u.); for “TGCAGTATCTGCCGTTCGTATCGCTGCGTTGAATCTTCCACGGAGTCACCTAGTGCAG” it is 47100 fluorescence intensity (a.u.).
Under “ATCCCATCGCGCCACGCGAGCTCGATCGATCGAGGTGTGTCGGAGTCACCTAGTGCAG” stands 3490 fluorescence intensity (a.u.).
As to “ACCTTCATTGGATCTGCCTCCCTGCAAGCCTCTGCCTCAACGGAGTCACCTAGTGCAG”, the binding signal was 43300 fluorescence intensity (a.u.).
The figure for “GCCTAACCCTAACCCTAGCCGCCACCGCTCAACCGCCTCCCGGAGTCACCTAGTGCAG” is 65100 fluorescence intensity (a.u.).
For the sequence “CGGCCGCCGCGACACCCGCCGCCACGTCGCCCCGCCACGCCGGAGTCACCTAGTGCAG”, the binding signal is 9460 fluorescence intensity (a.u.).
Under “CGGTATCGACGCAGCGTCTGAATGCAAGGGCCCGTGGTCACGGAGTCACCTAGTGCAG” stands 27400 fluorescence intensity (a.u.).
Under “GTGTGAAAAGATGCTGGCCCAATTAATTTGCGCGCGTCATCGGAGTCACCTAGTGCAG” stands 48700 fluorescence intensity (a.u.); under “AGAGCAAGGCGCCGGTGGTGCTCATCAAGCCGTCGGCGACCGGAGTCACCTAGTGCAG”, 63100 fluorescence intensity (a.u.).
Under “CACTCCGGCGTGACGGAGCCCTTCCCCGATGTGATGCCTACGGAGTCACCTAGTGCAG” stands 32600 fluorescence intensity (a.u.); under “CTGCCTCCTGTTCGCGCTCCACGCCACCACTGCCGACGAGCGGAGTCACCTAGTGCAG”, 4300 fluorescence intensity (a.u.).
